This note sets out measurements from PubChem BioAssay AID1947 (The Scripps Research Institute Molecular Screening Center, 2009).

Out of some 300,000 compounds screened, about 990 (0.33%) were called active.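 Rule for the calls: active = inhibition above the screen mean inhibition plus 3 SD, computed separately per campaign (cut at about 18% in these data); inactive = the rest.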 This excerpt belongs to a sample that is enriched for actives.

This assay concerns Fam108B (ABHD17B) serine hydrolase [Mus musculus]. Description: inhibition of Fam108B (ABHD17B) hydrolase – biochemical, fluorescence polarization, counter-screen for RBBP9 inhibitor project, primary screen (AID 1947).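 Note: inhibitors lower polarization as less probe binds the enzyme.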 The note with it: recombinant Fam108B, FP-Rh probe fluorescence polarization; at 9.51 µM; active compounds read high.
Consider `O=C1N[C@@H](Cc2ccccc2)C(=O)N2[C@@H]3N(S(=O)(=O)c4ccc(F)cc4)c4ccccc4[C@]3(Br)C[C@@H]12`, for which the inhibition is 2.06% (inactive).
With `CN1/C(=C\C=C2\N=C(c3ccc(F)cc3)OC2=O)C(C)(C)c2ccccc21`, the inhibition is -7.15% (inactive).
For `Cc1ccc([C@@H]2CC=C(C(=O)O)[C@H](c3cccc(Cl)c3)N2S(=O)(=O)c2ccc(C)cc2)cc1`, the inhibition was -3.66% (inactive).
In the case of `COc1c(F)c(F)c(-c2csc(N)n2)c(F)c1F` it was 2.83% (inactive).
For `Oc1ccc(C2Nc3cccc4cccc(c34)N2)cc1`, the inhibition was 44.7% (active).
Under `CCOc1cc(NC(=S)NCCCOC)c(OCC)cc1NC(=O)c1ccco1` stands -0.81% (inactive); under `Cc1ccc(N/C(N)=N/c2nc(C(F)(F)F)cc(C(F)(F)F)n2)cc1`, -3.46% (inactive).
Under `Cc1nc(NC(=O)c2cccc(Cl)c2)sc1-c1csc(Nc2cccc(Cl)c2)n1` stands 61.2% (active); under `CC(C)Nc1ccc(-n2nc3ccccc3[n+]2[O-])cc1`, 1.5% (inactive).
As for `O=C(CSc1nnc(C2CC2)n1Cc1ccccc1)Nc1cccnc1Cl`, the inhibition was 1.49% (inactive).
Under `CC(=O)Nc1ccc(NC(=O)CSc2ncnc3c2cnn3Cc2ccccc2)cc1` stands 1.73% (inactive).
Under `Cc1ccc(-n2c(C)nnc2SCC(=O)NC2CC2)cc1` stands 2.72% (inactive).
In the case of `CC(=O)c1ccc(-c2ccc(Cn3c(C)nc4cc(N)c(C)nc43)cc2)cc1` it was -2.95% (inactive); in that of `Clc1ccccc1CSc1nnc(-c2ccco2)c(-c2ccco2)n1`, 18.8% (active).
With `O=C(OCC1O[C@@H](OC(=O)c2cc(O)c(O)c(O)c2)[C@@H](OC(=O)c2cc(O)c(O)c(O)c2)[C@@H](OC(=O)c2cc(O)c(O)c(O)c2)[C@@H]1OC(=O)c1cc(O)c(O)c(O)c1)c1cc(O)c(O)c(O)c1` (some centres undefined), the inhibition is 62.1% (active).
In the case of `COc1ccc(NS(=O)(=O)c2cc(C(=O)Nc3ccccc3C(=O)O)ccc2C)cc1` it was -3.09% (inactive).
Under `Cc1ccccc1N1CC(C(=O)Nc2nnc(SCCC3OCCO3)s2)CC1=O` (centres undefined) stands 5.32% (inactive).
Under `COc1cccc(-c2nc(CS(=O)CC(=O)NCc3ccc(F)cc3)c(C)o2)c1` (centres undefined) stands 1.48% (inactive).
Consider `O=Cc1c(NCCCN2CCCC2=O)c2ccccc2[nH]c1=O`, for which the inhibition is 0.62% (inactive).
In the case of `C/C(=C\c1ccco1)C1Nc2cccc3cccc(c23)N1` it was 18.5% (active); in that of `O=C(COC(=O)/C=C/c1cn(-c2ccccc2)nc1-c1cccnc1)Nc1ccc(Cl)cc1Cl`, -13.2% (inactive); in that of `CC(=O)Cn1cnc2c(cnn2-c2ccccc2)c1=O`, 4.35% (inactive).
In the case of `C=CCNC(=O)CSc1nc2scc(-c3ccco3)c2c(=O)n1CC=C` it was -0.48% (inactive); in that of `COc1ccc(OC)c(Nc2nc(-c3ccc(O)c(O)c3)cs2)c1`, 20.1% (active); in that of `Cc1ccc(C2Nc3cccc4cccc(c34)N2)cc1`, 10.3% (inactive).
Regarding `Cc1cc(C)c(C2C3=C(Nc4c2c(C)nn4-c2ccccn2)c2ccccc2C3=O)c(C)c1` (centres undefined), the inhibition was -5.56% (inactive).
Under `CC(N=Cc1nc(-c2ccccc2)oc1O)c1ccccc1` (centres undefined) stands 4.55% (inactive); under `COC(=O)c1ccc(CNC(=O)c2ccc3oc(C(C)C)nc3c2)cc1`, -1.84% (inactive); under `COCCOC(=O)c1sc(=S)n(CCOC)c1N`, 30.9% (active).
`O=[N+]([O-])c1ccc(F)cc1Oc1nc(-c2cccnc2)nc2ccccc12`: the inhibition is -4.4% (inactive).
Under `CC(C)N1CCC(N2CCN(Cc3cccnc3)CC2CCO)CC1` (centres undefined) stands 1.03% (inactive); under `Fc1ccccc1N=C1Nc2cccc3cccc1c23`, 3.49% (inactive); under `O=C(N/N=C/c1sc(N2CCCCC2)nc1-c1cccs1)c1cccnc1`, 30.7% (active).
In the case of `O=C1NC(c2cccc(Cl)c2)Nc2ccccc21` (centres undefined) it was -1.96% (inactive).
`O=C(CNC(=O)c1ccccc1F)c1ccc(Br)cc1`: the inhibition is 0.62% (inactive).
Take `CC(C)(C)OC(=O)NNc1c2ccccc2nc2ccccc12`: the inhibition is 10.9% (inactive).
Under `O=C(N/N=C/c1cc(Cl)cc([N+](=O)[O-])c1O)C(O)(c1ccccc1)c1ccccc1` stands 7.58% (inactive).
On to `CC(=O)Nc1ccc(NC(=O)CSC2=NS(=O)(=O)c3ccccc3N2)cc1`, for which the inhibition is 0.2% (inactive).
Under `COc1cc(NC(=O)COC(=O)c2cnc(C)cn2)c(C)cc1[N+](=O)[O-]` stands -0.2% (inactive); under `COc1ccc(NC(=O)CSc2nnc(Cc3ccccc3)c(=O)n2N)cc1`, 0.31% (inactive).
In the case of `CC(=O)Nc1nc(C)c(-c2csc(Nc3ccc(S(N)(=O)=O)cc3)n2)s1` it was -0.24% (inactive).
In the case of `O=C(NC1CC1)c1ccc(-c2ccccc2)cc1` it was 34.3% (active); in that of `CCOC(=O)c1c(N)sc(C(C)=O)c1C`, 2.44% (inactive); in that of `COc1ccc2nc(SCc3ccccc3)nc(C)c2c1`, -2.64% (inactive).
As to `O=C(NNC(=O)c1ccc(-c2ccccc2)cc1)Nc1ccccc1`, the inhibition is -2.01% (inactive).
`COc1cc(Cl)c(C)cc1NC(=O)CSc1nnc(-c2ccco2)n1CC(C)C`: the inhibition was 0.55% (inactive).
With `Cc1nn(Cc2ccccc2)c2c1C(c1ccccc1)C(C#N)=C(N)O2` (centres undefined), the inhibition is 4.14% (inactive).
In the case of `COc1ccccc1-c1nnc(-c2ccc(F)cc2)o1` it was -1.04% (inactive); in that of `O=[N+]([O-])c1cc(Cl)cc(/C=N/NC(=S)Nc2cc(S(=O)(=O)N3CCOCC3)ccc2Cl)c1O`, 49.6% (active); in that of `CC(C)(C)C(=O)OCc1nc(-c2ccc(O)c(O)c2)cs1`, -1.7% (inactive).
With `Cc1c(C(=O)N2CCCc3ccccc32)sc2nc(-c3ccccc3)cn12`, the inhibition is 2.92% (inactive).
Turning to `CCCCCCC(=O)Nc1nc(C)c(-c2csc(Nc3cccc(OC)c3)n2)s1`, the inhibition is 12.5% (inactive).
Under `Nc1ccc2nc3c(=O)[nH]c(=S)[nH]c3nc2c1` stands 29.3% (active); under `Cc1ccc(-n2ncc3c(=O)n(-c4ccc(C)c(C)c4)c(-c4ccco4)nc32)cc1`, -5.3% (inactive).
Under `CCOC(=O)N1CCC(O)(c2cc(C)c(C)cc2C)CC1` stands 1.15% (inactive); under `COc1ccc2nc(NC(=O)c3ccc(Br)s3)sc2c1`, -2.97% (inactive); under `O=C(Cn1cc(/C=N/NC(=O)c2cccc(C(F)(F)F)c2)c2ccccc21)Nc1ccc(F)cc1`, 4.38% (inactive).
Turning to `CCOC(=O)c1sc(=NC(=O)/C=C/c2cccs2)n(C)c1C`, the inhibition was -2.21% (inactive).
In the case of `CCCn1c(=O)c2c(C(F)(F)F)cc(-c3cccs3)nc2n(CCC)c1=O` it was 7.34% (inactive).
In the case of `CC(C)(C)NC(=O)NC(=O)COC(=O)Cc1ccc(Cl)cc1Cl` it was -3.17% (inactive).
In the case of `O=C(Nc1ccc2ccccc2c1)Nc1ccc2snnc2c1` it was -25.9% (inactive); in that of `O=C(OCC1OC(Oc2ccc(O)cc2)C(O)C(O)C1O)c1ccccc1` (centres undefined), -4.47% (inactive); in that of `Oc1c(Cl)cc(Cl)c(Cl)c1Cc1c(O)c(Cl)cc(Cl)c1Cl`, 48% (active).
Take `COc1ccc(C)cc1S(=O)(=O)NCCc1ccccc1`: the inhibition is 1.15% (inactive).
